In PubChem BioAssay AID1159580 (chemical genetic matrix, 2015):
Values joined by “and” are separate entries in the source; they are usually repeats but may differ in a detail not shown here. Equal values may be shown once. Screen size: about 5,500 compounds; about 2,000 (36%) were called active. Not shown: some 18% with an inconclusive outcome. No stated cut-off is given here; in the data, active means normalized growth mostly below about 0.91 (no sharp cut-off); inconclusive means no clear call, values can overlap the other calls; inactive means mostly above about 0.92. The list shows a part of the results.

Assay: chemical genetic growth profiling, strain panel (AID 1159580);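 further: tested at 20 µM; growth read once vehicle control cultures reached saturation at 30 °C; 1 = growth at the plate median or of vehicle wells; lower values mean less growth of the strain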
Conditions: S. cerevisiae deletion strains, growth OD

Measured: normalized growth

c1ccc(CN(CC2=NCCN2)c2ccccc2)cc1
inactive: locus YAL013W, strain DEP1, active compounds read low 1.01 | locus YAL021C, strain ccr4, active compounds read low 0.973 | locus YAL026C, strain drs2, active compounds read low 0.999 | locus YAL030W, strain snc1, active compounds read low 1.01 | locus YBL061C, strain skt5, active compounds read low 1.03 | locus YBR009C, strain hhf1, active compounds read low 0.998 | locus YBR021W, strain FUR4, active compounds read low 1.02 | locus YBR023C, strain chs3, active compounds read low 1.02 | locus YBR171W, strain sec66, active compounds read low 1.02 | locus YBR229C, strain ROT2, active compounds read low 1 | locus YBR231C, strain swc5, active compounds read low 0.999 | locus YBR279W, strain paf1, active compounds read low 1.02 | locus YCL011C, strain gbp2, active compounds read low 0.989 | locus YCL016C, strain dcc1, active compounds read low 0.976 | locus YCL029C, strain bik1, active compounds read low 1.01 | locus YCL069W, strain vba3, active compounds read low 1.02 | locus YCR088W, strain abp1, active compounds read low 1.01 | locus YDL005C, strain med2, active compounds read low 1.01 | locus YDL035C, strain GPR1, active compounds read low 1.02 | locus YDL040C, strain nat1, active compounds read low 1.02 | locus YDL074C, strain BRE1, active compounds read low 1.01 | locus YDL101C, strain DUN1, active compounds read low 1.01 | locus YDL134C, strain PPH21, active compounds read low 1.01 | locus YDL185W, strain tfp1, active compounds read low 1 | locus YDL192W, strain arf1, active compounds read low 1 | locus YDR001C, strain nth1, active compounds read low 1.01 | locus YDR069C, strain doa4, active compounds read low 1.02 | locus YDR101C, strain arx1, active compounds read low 0.994 | locus YDR137W, strain rgp1, active compounds read low 0.967 | locus YDR159W, strain sac3, active compounds read low 1 | locus YDR162C, strain NBP2, active compounds read low 1.03 | locus YDR195W, strain ref2 1.02 | locus YDR297W, strain sur2, active compounds read low 1.01 | locus YDR318W, strain mcm21, active compounds read low 0.992 | locus YDR334W, strain swr1, active compounds read low 1.02 | locus YDR335W, strain msn5, active compounds read low 1 | locus YDR388W, active compounds read low 1.01 | locus YDR392W, strain spt3, active compounds read low 0.961 | locus YDR502C, strain sam2, active compounds read low 1 | locus YEL003W, strain gim4, active compounds read low 1.03 | locus YEL037C, strain rad23, active compounds read low 1.01 | locus YEL061C, strain CIN8 (second series), active compounds read low 1.01 | locus YEL061C, strain CIN8, active compounds read low 1.01 | locus YER015W, strain faa2, active compounds read low 0.999 | locus YER016W, strain bim1, active compounds read low 1.01 | locus YER110C, active compounds read low 0.992 | locus YER111C, strain swi4, active compounds read low 1.03 | locus YER155C, strain BEM2 (second series), active compounds read low 1.04 | locus YER155C, strain BEM2, active compounds read low 0.997 | locus YER167W, strain BCK2, active compounds read low 1.01 | locus YFR010W, strain ubp6, active compounds read low 1.02 | locus YGL078C, strain dbp3, active compounds read low 0.997 | locus YGL086W, strain mad1, active compounds read low 0.997 | locus YGL167C, strain pmr1, active compounds read low 1.03 | locus YGL173C, strain kem1, active compounds read low 1.03 | locus YGL227W, strain vid30, active compounds read low 1.01 | locus YGL240W, strain doc1, active compounds read low 1.04 | locus YGL248W, strain PDE1, active compounds read low 1 | locus YGL253W, strain hxk2, active compounds read low 1 | locus YGR135W, strain pre9, active compounds read low 1 | locus YGR252W, strain gcn5, active compounds read low 0.997 | locus YHR013C, strain ard1, active compounds read low 0.972 | locus YHR027C, strain rpn1, active compounds read low 1.02 | locus YHR030C, strain SLT2, active compounds read low 1.01 and 1.02 | locus YHR079C, strain IRE1 (second series), active compounds read low 0.995 | locus YHR079C, strain IRE1, active compounds read low 1.03 | locus YHR094C, strain hxt1, active compounds read low 1 | locus YHR129C, strain ARP1, active compounds read low 1.01 | locus YHR142W, strain chs7, active compounds read low 1 | locus YHR200W, strain rpn10, active compounds read low 1.01 | locus YIL066C, strain RNR3, active compounds read low 1.03 | locus YIL073C, strain SPO22, active compounds read low 1 | locus YIL125W, strain kgd1, active compounds read low 1 | locus YIR030C, strain dcg1, active compounds read low 0.991 | locus YJL092W, strain hpr5, active compounds read low 1.03 | locus YJL095W, strain BCK1 (second series), active compounds read low 1.01 | locus YJL095W, strain BCK1, active compounds read low 1.02 and 1.04 | locus YJL115W, strain asf1, active compounds read low 0.999 | locus YJL129C, strain trk1, active compounds read low 1.03 | locus YJL134W, strain LCB3, active compounds read low 1.01 | locus YJL154C, strain vps35, active compounds read low 1.01 | locus YJL164C, strain tpk1, active compounds read low 0.974 | locus YJL166W, strain qcr8, active compounds read low 1.03 | locus YJL168C, strain set2, active compounds read low 0.993 | locus YJL187C, strain SWE1 (second series), active compounds read low 1.01 | locus YJR043C, strain POL32, active compounds read low 1.01 | locus YJR066W, strain TOR1, active compounds read low 0.983 | locus YKL009W, strain mrt4, active compounds read low 0.994 | locus YKL068W, active compounds read low 1 | locus YKL085W, strain MDH1 (second series), active compounds read low 1.01 | locus YKL085W, strain MDH1, active compounds read low 1.01 | locus YKL160W, strain elf1, active compounds read low 1.02 | locus YKR001C, strain vps1, active compounds read low 0.997 | locus YKR026C, strain gcn3, active compounds read low 0.97 | locus YKR091W, strain srl3, active compounds read low 0.999 | locus YLL001W, strain dnm1, active compounds read low 1.03 | locus YLL026W, active compounds read low 1.02 | locus YLL041C, strain sdh2, active compounds read low 1.01 | locus YLR027C, strain aat2, active compounds read low 0.993 | locus YLR039C, strain RIC1, active compounds read low 0.993 | locus YLR058C, strain SHM2, active compounds read low 1.01 | locus YLR102C, strain apc9, active compounds read low 0.998 | locus YLR113W, strain HOG1, active compounds read low 1.04 | locus YLR221C, strain rsa3, active compounds read low 1.01 | locus YLR258W, strain gsy2, active compounds read low 0.992 | locus YLR262C, strain YPT6 (second series), active compounds read low 1.01 | locus YLR262C, strain YPT6, active compounds read low 1.04 | locus YLR268W, strain sec22, active compounds read low 0.999 | locus YLR320W, strain mms22, active compounds read low 0.982 | locus YLR330W, strain CHS5, active compounds read low 1.01 | locus YLR342W, strain FKS1 (second series), active compounds read low 1.03 | locus YLR342W, strain FKS1, active compounds read low 1.02 | locus YLR357W, strain rsc2, active compounds read low 1.03 | locus YLR370C, strain arc18, active compounds read low 1 | locus YLR371W, strain rom2, active compounds read low 1.01 | locus YLR384C, strain iki3, active compounds read low 1.02 | locus YLR418C, strain cdc73, active compounds read low 1.02 | locus YML016C, strain PPZ1, active compounds read low 1 | locus YML032C, strain rad52, active compounds read low 0.993 | locus YML120C, strain ndi1, active compounds read low 1.03 | locus YML124C, strain tub3, active compounds read low 0.992 | locus YMR058W, strain fet3, active compounds read low 1.01 | locus YMR078C, strain ctf18, active compounds read low 1 | locus YMR125W, strain sto1, active compounds read low 1.01 | locus YMR129W, active compounds read low 1.02 | locus YMR205C, strain PFK2, active compounds read low 1.02 | locus YMR223W, strain ubp8, active compounds read low 1 | locus YMR231W, strain pep5, active compounds read low 1 | locus YMR307W, strain GAS1, active compounds read low 1.08 | locus YNL067W, strain RPL9B, active compounds read low 1.02 | locus YNL071W, strain lat1, active compounds read low 0.999 | locus YNL183C, strain NPR1, active compounds read low 0.975 | locus YNL209W, strain ssb2, active compounds read low 0.996 | locus YNL233W, strain BNI4, active compounds read low 1 | locus YNL248C, strain rpa49, active compounds read low 0.987 | locus YNL250W, strain rad50, active compounds read low 0.992 | locus YNL271C, strain bni1, active compounds read low 0.995 | locus YNL298W, strain CLA4, active compounds read low 1.01 | locus YNL307C, strain MCK1, active compounds read low 1 | locus YNL322C, strain KRE1 (second series), active compounds read low 1.01 | locus YNR049C, strain mso1, active compounds read low 1.01 | locus YNR052C, strain pop2, active compounds read low 0.996 | locus YOL012C, strain htz1 0.89 | locus YOL147C, strain pex11, active compounds read low 1 | locus YOR001W, strain rrp6, active compounds read low 1.02 | locus YOR061W, strain CKA2, active compounds read low 1.01 | locus YOR069W, strain VPS5, active compounds read low 1 | locus YOR070C, strain gyp1, active compounds read low 1 | locus YOR080W, strain dia2, active compounds read low 1.01 | locus YOR083W, strain WHI5, active compounds read low 1.02 | locus YOR106W, strain vam3, active compounds read low 1.03 | locus YOR136W, strain idh2, active compounds read low 1 | locus YOR144C, strain elg1, active compounds read low 0.998 | locus YOR184W, strain ser1, active compounds read low 1.01 | locus YOR231W, strain MKK1, active compounds read low 1.06 | locus YOR265W, strain rbl2, active compounds read low 1.01 | locus YOR270C, strain vph1, active compounds read low 0.988 | locus YOR290C, strain snf2, active compounds read low 0.969 | locus YOR316C, strain cot1, active compounds read low 1 | locus YPL051W, strain arl3, active compounds read low 1.03 | locus YPL078C, strain atp4, active compounds read low 1.04 | locus YPL106C, strain sse1, active compounds read low 0.998 | locus YPL240C, strain hsp82, active compounds read low 0.97 | locus YPL241C, strain CIN2, active compounds read low 1.01 | locus YPL256C, strain CLN2, active compounds read low 1.06 | locus YPR119W, strain clb2, active compounds read low 0.991 | locus YPR141C, strain kar3, active compounds read low 1 | locus YPR163C, strain tif3, active compounds read low 1.01 | locus YPR167C, strain met16, active compounds read low 0.996 | strain wtn01, active compounds read low 0.99
